Source: PubChem BioAssay AID1159580 (chemical genetic matrix, 2015)
Among all 5,500 compounds or so, about 2,000 (36%) were called active. Another 18% or so got no clear call; they are omitted. No stated cut-off is given here; in the data, active means normalized growth mostly below about 0.91 (no sharp cut-off); inconclusive means no clear call, values can overlap the other calls; inactive means mostly above about 0.92. This is one part of the list.

Experiment: chemical genetic growth profiling, strain panel (AID 1159580);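 further: tested at 20 µM; growth read once vehicle control cultures reached saturation at 30 °C; 1 = growth at the plate median or of vehicle wells; lower values mean less growth of the strain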
Conditions: S. cerevisiae deletion strains, growth OD
[1] = locus YHR030C, strain SLT2, active compounds read low
[2] = locus YHR079C, strain IRE1, active compounds read low
[3] = locus YJL095W, strain BCK1, active compounds read low
[4] = locus YJR066W, strain TOR1, active compounds read low
[5] = locus YLR113W, strain HOG1, active compounds read low
[6] = locus YNL183C, strain NPR1, active compounds read low
[7] = locus YOR231W, strain MKK1, active compounds read low
[8] = locus YPL256C, strain CLN2, active compounds read low

Measured: normalized growth

O=C1c2ccccc2C(=O)C1c1ccc(Br)cc1
inactive: [3] 0.888
active: [1] 0.851 | [2] 0.816 | [4] 0.823 | [5] 0.717 | [6] 0.818 | [7] 0.853 | [8] 0.712

COc1ccc(C2CC(c3ccc(C)cc3C)=NN2C(C)=O)cc1 (centres undefined)
inactive: locus YAR019C, strain CDC15, active compounds read low 0.997 | locus YBL105C, strain PKC1, active compounds read low 0.993 | locus YBR135W, strain CKS1, active compounds read low 0.984 | locus YBR136W, strain MEC1, active compounds read low 0.981 | locus YBR160W, strain CDC28, active compounds read low 0.995 | locus YDL017W, strain CDC7, active compounds read low 0.992 | locus YDL028C, strain MPS1, active compounds read low 0.984 | locus YDL101C, strain DUN1, active compounds read low 0.987 | locus YDL108W, strain KIN28, active compounds read low 0.977 | locus YDL132W, strain cdc53, active compounds read low 0.994 | locus YDL214C, strain PRR2, active compounds read low 0.872 | locus YDR052C, strain DBF4, active compounds read low 0.999 | locus YDR054C, strain cdc34, active compounds read low 0.983 | locus YDR226W, strain ADK1, active compounds read low 0.985 | locus YDR477W, strain SNF1, active compounds read low 0.919 | locus YER123W, strain YCK3, active compounds read low 0.85 | locus YER133W, strain GLC7, active compounds read low 0.911 | locus YFL009W, strain cdc4, active compounds read low 0.984 | locus YFL029C, strain CAK1, active compounds read low 0.994 | locus YFR003C, strain YPI1, active compounds read low 0.988 | locus YFR019W, strain FAB1, active compounds read low 0.937 | locus YFR028C, strain CDC14, active compounds read low 0.981 | locus YGR040W, strain KSS1, active compounds read low 0.89 | locus YGR052W, strain FMP48, active compounds read low 0.971 | locus YGR092W, strain DBF2, active compounds read low 0.909 | [1] 1.04 | [2] 0.971 | locus YHR082C, strain KSP1, active compounds read low 0.984 | locus YHR205W, strain SCH9, active compounds read low 0.931 | locus YIL147C, strain SLN1, active compounds read low 0.978 | [3] 0.967 | locus YJL128C, strain PBS2, active compounds read low 0.907 | locus YJL157C, strain FAR1, active compounds read low 0.889 | locus YJR016C, strain ILV3, active compounds read low 0.994 | locus YJR066W, strain TOR1 (second series), active compounds read low 0.881 | [4] 0.978 | locus YKL048C, strain ELM1, active compounds read low 0.955 | locus YKL067W, strain YNK1, active compounds read low 0.908 | locus YKL101W, strain HSL1, active compounds read low 0.905 | locus YKL193C, strain SDS22, active compounds read low 0.989 | locus YKL203C, strain TOR2, active compounds read low 0.981 | [5] 0.868 | locus YLR133W, strain CKI1, active compounds read low 0.93 | locus YLR403W, strain SFP1, active compounds read low 0.916 | locus YML070W, strain DAK1, active compounds read low 0.888 | locus YMR001C, strain CDC5, active compounds read low 0.998 | locus YMR205C, strain PFK2 (second series), active compounds read low 0.913 | locus YMR277W, strain FCP1, active compounds read low 0.986 | locus YNL006W, strain LST8, active compounds read low 0.998 | locus YNL020C, strain ARK1, active compounds read low 0.914 | locus YNL161W, strain CBK1, active compounds read low 0.997 | [6] 0.995 | locus YNL207W, strain RIO2, active compounds read low 0.991 | locus YNL222W, strain SSU72, active compounds read low 0.991 | locus YNL307C, strain MCK1 (second series), active compounds read low 0.931 | locus YOL078W, strain AVO1, active compounds read low 0.994 | locus YOL136C, strain PFK27, active compounds read low 0.887 | locus YOR061W, strain CKA2, active compounds read low 0.881 | locus YOR119C, strain RIO1, active compounds read low 0.979 | [7] 0.927 | locus YOR329C, strain SCD5, active compounds read low 0.997 | locus YPL031C, strain PHO85, active compounds read low 0.917 | locus YPL153C, strain RAD53, active compounds read low 0.905 | locus YPL204W, strain HRR25, active compounds read low 0.922 | locus YPL209C, strain IPL1, active compounds read low 0.998 | [8] 0.975 | locus YPR025C, strain CCL1, active compounds read low 0.992 | locus YPR106W, strain ISR1, active compounds read low 0.979 | locus YPR111W, strain DBF20, active compounds read low 0.977 | strain NNK1, active compounds read low 0.97 | strain TSCII, active compounds read low 0.995
